In PubChem BioAssay (EPA / NIEHS):
Active and inactive are the calls of the source. Rule for the calls: active = hit-call score of the fitted dose curve at least 0.9, where 1 is the maximum; inactive = score below 0.9.

test: ATG_PXRE_CIS: Attagene CIS-FACTORIAL HepG2 Assay for human Pregnane X Receptor Element (PXRE) (AID 2282957); conditions: HepG2 Attagene CIS-FACTORIAL PXRE reporter, mRNA; actives raise or lower the signal
Outline: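 Read-out: fluorescence of reporter-specific RT-PCR products resolved by capillary electrophoresis, fitted bidirectionally relative to DMSO. Human HepG2 liver cells carried transfected cis-promoter reporter units and were exposed to chemicals for 24 h.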

Row | SMILES | AC50 | outcome
1 | Cc1c(C(=O)O)c(O)cc2c1C(=O)c1c(O)c([C@@H]3O[C@H](CO)[C@@H](O)[C@H](O)[C@H]3O)c(O)c(O)c1C2=O | 53.9 µM (active) | –
2 | Cc1cc(NC(=O)C(=O)O)cc(C)c1Oc1ccc(O)c2c1CCC2 | – | inactive
3 | CCCCCCCCCCO | – | inactive
4 | CCc1c(C(=O)NN2CCCCC2)nn(-c2ccc(Cl)cc2Cl)c1-c1ccc(Br)cc1 | 0.147 µM (active) | –
5 | COc1cc(S(=O)(=O)O)c(C)cc1N=Nc1c(O)ccc2cc(S(=O)(=O)O)ccc12 | – | inactive
6 | CCOC(=O)C(C)(C)Oc1ccc(Cl)cc1 | – | inactive
7 | CN1CCN(Cc2cc(-c3ccc4[nH]c(=O)oc4c3)co2)[C@@H](c2ccc(F)cc2)C1 | 8.51 µM (active) | –
8 | FC(F)(F)C(F)(F)C(F)(F)C(F)(F)C(F)(F)C(F)(F)CCI | – | inactive
9 | CNC(=O)[C@H]1O[C@@H](n2cnc3c(NCc4cc(Cl)ccc4OCc4cc(C)no4)ncnc32)[C@H](O)[C@@H]1N | – | inactive
10 | CCCCc1ccc2c(n1)[C@@H](c1ccc(OC)cc1C[C@H](C)C(=O)O)[C@H](C(=O)O)[C@H]2c1ccc2c(c1)OCO2 | – | inactive
11 | O=C(O)CCCCC(=O)O | 55 µM (active) | –
12 | CCCCCCCCCCCC(=O)OC | – | inactive
13 | Cc1ccc(Cl)cc1 | – | inactive
14 | CC(CO)OC(C)CO (stereo not drawn) (tested in a mixture with another compound) | – | inactive
15 | COCCOCCOC | – | inactive
16 | CC(=O)OCCOCCOCCOC(C)=O | – | inactive
17 | COc1cc(-c2nc(NC(=O)c3cc4cc(C)cc(C)c4n3CC(=O)O)sc2CCC2CCCCC2)c(OC)cc1Cl | – | inactive
18 | O=C(O)Cc1ccccc1Nc1c(Cl)cccc1Cl | 25.8 µM (active) | –
19 | Cc1ccccc1Cl | – | inactive
20 | Cc1nc(C)nc(N2C[C@@H](C)N(c3ccnc([C@@H](C)O)n3)[C@@H](C)C2)n1 | – | inactive
21 | NS(=O)(=O)c1cc2c(cc1Cl)NCNS2(=O)=O | – | inactive
22 | NC(=O)Cn1c(=O)cc(CCN2CCN(c3nccc4sccc34)CC2)c2ccc(F)cc21 | 5.72 µM (active) | –
23 | Cc1cc(=O)[nH]c(=S)[nH]1 | – | inactive
24 | CCCCN(CCCC)CCCC | 26.5 µM (active) | –
25 | Cc1nc(-c2ccc3c(c2)CCN(CCC2CCC(NC(=O)/C=C/c4ccc(F)cc4)CC2)CC3)no1 (stereo not drawn) | – | inactive
26 | COc1cc(/C=C/C(=O)CC(=O)/C=C/c2ccc(O)c(OC)c2)ccc1O | 60.4 µM (active) | –
27 | O=c1[nH]cc(F)c(=O)[nH]1 | – | inactive
28 | CN[C@H]1CC[C@@H](c2ccc(Cl)c(Cl)c2)c2ccc(S(N)(=O)=O)cc21 | – | inactive
29 | Nc1nc(N)c2nc(CNc3ccc(C(=O)N[C@@H](CCC(=O)O)C(=O)O)cc3)cnc2n1 | – | inactive

test: ATG_PPRE_CIS: Attagene CIS-FACTORIAL HepG2 Assay for human Peroxisome Proliferator-activated Response Element (PPRE) (AID 2282958); conditions: HepG2 PPRE cis-element reporter, Attagene transcription factor profiling; actives raise or lower the signal
Outline: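 After human HepG2 hepatoma cells were transiently transfected with cis-promoter reporter constructs, they were exposed to test chemicals for 24 hours. Reporter RNA was then reverse-transcribed, PCR-amplified, FAM-labeled, HpaI-digested and quantified by capillary electrophoresis.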

Row | SMILES | outcome
30 | Cc1c(C(=O)O)c(O)cc2c1C(=O)c1c(O)c([C@@H]3O[C@H](CO)[C@@H](O)[C@H](O)[C@H]3O)c(O)c(O)c1C2=O | inactive
31 | CCc1c(C(=O)NN2CCCCC2)nn(-c2ccc(Cl)cc2Cl)c1-c1ccc(Br)cc1 | inactive
32 | COc1cc(S(=O)(=O)O)c(C)cc1N=Nc1c(O)ccc2cc(S(=O)(=O)O)ccc12 | inactive
33 | CCOC(=O)C(C)(C)Oc1ccc(Cl)cc1 | inactive
34 | FC(F)(F)C(F)(F)C(F)(F)C(F)(F)C(F)(F)C(F)(F)CCI | inactive
35 | CNC(=O)[C@H]1O[C@@H](n2cnc3c(NCc4cc(Cl)ccc4OCc4cc(C)no4)ncnc32)[C@H](O)[C@@H]1N | inactive
36 | O=C(O)CCCCC(=O)O | inactive
37 | CCCCCCCCCCCC(=O)OC | inactive
38 | Cc1ccc(Cl)cc1 | inactive
39 | CC(CO)OC(C)CO (stereo not drawn) (tested in a mixture with another compound) | inactive
40 | COCCOCCOC | inactive
41 | CC(=O)OCCOCCOCCOC(C)=O | inactive
42 | COc1cc(-c2nc(NC(=O)c3cc4cc(C)cc(C)c4n3CC(=O)O)sc2CCC2CCCCC2)c(OC)cc1Cl | inactive
43 | O=C(O)Cc1ccccc1Nc1c(Cl)cccc1Cl | inactive
44 | Cc1ccccc1Cl | inactive
45 | NC(=O)Cn1c(=O)cc(CCN2CCN(c3nccc4sccc34)CC2)c2ccc(F)cc21 | inactive
46 | Cc1cc(=O)[nH]c(=S)[nH]1 | inactive
47 | Cc1nc(-c2ccc3c(c2)CCN(CCC2CCC(NC(=O)/C=C/c4ccc(F)cc4)CC2)CC3)no1 (stereo not drawn) | inactive
48 | COc1cc(/C=C/C(=O)CC(=O)/C=C/c2ccc(O)c(OC)c2)ccc1O | inactive
49 | O=c1[nH]cc(F)c(=O)[nH]1 | inactive
50 | CN[C@H]1CC[C@@H](c2ccc(Cl)c(Cl)c2)c2ccc(S(N)(=O)=O)cc21 | inactive

test: ATG_RORE_CIS: Attagene CIS-FACTORIAL HepG2 Assay for human RAR-related Orphan Receptor Element (RORE) (AID 2282959); conditions: HepG2 Attagene cis-factorial RORE reporter, mRNA; actives raise or lower the signal
Outline: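 Measured here: transcript induction of a cis-regulated reporter in HepG2 cells transiently transfected via FuGene 6. After 24 h, RNA was processed by RT-PCR and fluorescent capillary electrophoresis; DMSO defined baseline activity.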

Row | SMILES | outcome | AC50
51 | Cc1c(C(=O)O)c(O)cc2c1C(=O)c1c(O)c([C@@H]3O[C@H](CO)[C@@H](O)[C@H](O)[C@H]3O)c(O)c(O)c1C2=O | inactive | –
52 | Cc1cc(NC(=O)C(=O)O)cc(C)c1Oc1ccc(O)c2c1CCC2 | inactive | –
53 | CCCCCCCCCCO | inactive | –
54 | CCc1c(C(=O)NN2CCCCC2)nn(-c2ccc(Cl)cc2Cl)c1-c1ccc(Br)cc1 | inactive | –
55 | COc1cc(S(=O)(=O)O)c(C)cc1N=Nc1c(O)ccc2cc(S(=O)(=O)O)ccc12 | inactive | –
56 | CCOC(=O)C(C)(C)Oc1ccc(Cl)cc1 | inactive | –
57 | FC(F)(F)C(F)(F)C(F)(F)C(F)(F)C(F)(F)C(F)(F)CCI | inactive | –
58 | CNC(=O)[C@H]1O[C@@H](n2cnc3c(NCc4cc(Cl)ccc4OCc4cc(C)no4)ncnc32)[C@H](O)[C@@H]1N | inactive | –
59 | CCCCc1ccc2c(n1)[C@@H](c1ccc(OC)cc1C[C@H](C)C(=O)O)[C@H](C(=O)O)[C@H]2c1ccc2c(c1)OCO2 | inactive | –
60 | O=C(O)CCCCC(=O)O | inactive | –
61 | CCCCCCCCCCCC(=O)OC | inactive | –
62 | Cc1ccc(Cl)cc1 | inactive | –
63 | CC(CO)OC(C)CO (stereo not drawn) (tested in a mixture with another compound) | inactive | –
64 | COCCOCCOC | inactive | –
65 | CC(=O)OCCOCCOCCOC(C)=O | inactive | –
66 | COc1cc(-c2nc(NC(=O)c3cc4cc(C)cc(C)c4n3CC(=O)O)sc2CCC2CCCCC2)c(OC)cc1Cl | – | 10.4 µM (active)
67 | O=C(O)Cc1ccccc1Nc1c(Cl)cccc1Cl | inactive | –
68 | Cc1ccccc1Cl | inactive | –
69 | Cc1nc(C)nc(N2C[C@@H](C)N(c3ccnc([C@@H](C)O)n3)[C@@H](C)C2)n1 | inactive | –
70 | NS(=O)(=O)c1cc2c(cc1Cl)NCNS2(=O)=O | inactive | –
71 | NC(=O)Cn1c(=O)cc(CCN2CCN(c3nccc4sccc34)CC2)c2ccc(F)cc21 | inactive | –
72 | Cc1cc(=O)[nH]c(=S)[nH]1 | inactive | –
73 | CCCCN(CCCC)CCCC | inactive | –
74 | Cc1nc(-c2ccc3c(c2)CCN(CCC2CCC(NC(=O)/C=C/c4ccc(F)cc4)CC2)CC3)no1 (stereo not drawn) | inactive | –
75 | COc1cc(/C=C/C(=O)CC(=O)/C=C/c2ccc(O)c(OC)c2)ccc1O | inactive | –
76 | O=c1[nH]cc(F)c(=O)[nH]1 | inactive | –
77 | CN[C@H]1CC[C@@H](c2ccc(Cl)c(Cl)c2)c2ccc(S(N)(=O)=O)cc21 | inactive | –
78 | Nc1nc(N)c2nc(CNc3ccc(C(=O)N[C@@H](CCC(=O)O)C(=O)O)cc3)cnc2n1 | inactive | –
